Pol eta inh: blocks human DNA polymerase eta activity. Q9Y253. recombinant Pol eta, fluorescent DNA replication assay. Potency, µM (top dose mostly 114 µM), for the others: top-dose activity change, negative = inhibition, actives largely listed as inhibitors. 390,000 tested, 1.2% active; further: potency means the concentration at half of the fitted maximal effect; on the % scale 0 is the no-effect control and ±100 the full control effect
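Fluorescent replication assay: 50 nM final substrate added after a 15 min room-temperature compound preincubation with 10 nM enzyme. Signal taken at 0 min and again at 10 min.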
Pol iota inh: blocks human DNA polymerase iota activity | Q9UNA4 | Pol iota fluorescent replication assay, 10 min | Potency, µM (highest dose often 115 µM), for the others: top-dose activity, negative = inhibition, usual class: inhibitors | 390,000 tested, 1% active | AID 588590; further: potency means the concentration at half of the fitted maximal effect
Target sequence (Q9UNA4 whole entry, looked up): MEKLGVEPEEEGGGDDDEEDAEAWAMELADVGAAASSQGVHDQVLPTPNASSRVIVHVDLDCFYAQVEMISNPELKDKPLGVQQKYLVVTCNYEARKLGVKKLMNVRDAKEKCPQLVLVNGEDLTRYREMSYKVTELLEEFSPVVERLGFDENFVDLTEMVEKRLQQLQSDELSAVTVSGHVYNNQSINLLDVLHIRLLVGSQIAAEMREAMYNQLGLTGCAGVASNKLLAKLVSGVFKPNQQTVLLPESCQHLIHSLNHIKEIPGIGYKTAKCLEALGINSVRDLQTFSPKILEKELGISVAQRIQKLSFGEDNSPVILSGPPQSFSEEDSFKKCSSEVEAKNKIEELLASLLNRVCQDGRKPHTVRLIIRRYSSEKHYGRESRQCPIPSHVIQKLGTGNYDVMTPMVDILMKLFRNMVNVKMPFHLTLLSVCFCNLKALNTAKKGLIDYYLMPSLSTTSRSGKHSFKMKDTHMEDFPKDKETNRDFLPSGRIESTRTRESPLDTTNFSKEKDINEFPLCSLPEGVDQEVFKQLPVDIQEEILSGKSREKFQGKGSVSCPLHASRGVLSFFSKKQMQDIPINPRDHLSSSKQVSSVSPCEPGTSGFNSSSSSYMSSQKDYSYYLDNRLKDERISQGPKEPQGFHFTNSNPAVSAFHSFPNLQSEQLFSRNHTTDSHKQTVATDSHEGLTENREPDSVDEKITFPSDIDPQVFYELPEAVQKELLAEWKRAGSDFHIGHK
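Pol iota at 10 nM preincubated 15 min with compounds at room temperature; reaction started with fluorescent substrate, 50 nM final. Fluorescence read kinetically at 0 and 10 min; buffer-only wells as negative control.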
PI5P4K alpha inh: PI5P4K alpha (human) kinase inhibition; P48426; PI5P4Kalpha enzyme, ADP-Glo luminescence, 60 min; stronger effect = lower value; max response, %; 330,000 tested, 1.2% active; active means max response of -50% or lower; inconclusive means between -30% and -50%; inactive means -30% or higher; further: value at the top dose of about 77 µM; on the % scale 0 is the no-effect control and ±100 the full control effect
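Compounds were pin-transferred onto PI5P4Kalpha and substrate in HEPES pH 7.4 buffer with EGTA, CHAPS and 5% DMSO. ATP (5 microM final) started the reaction, which ran 60 minutes at room temperature before ADP-Glo detection.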
Pol kappa inh: DNA polymerase kappa (human) inhibition | Q9UBT6 | purified Pol kappa, fluorescent DNA synthesis assay, 10 min | Potency, µM (titrated, usually from 107 µM), inactives show at the top dose activity, negative = inhibition, actives largely listed as inhibitors | 400,000 tested, 0.53% active; further: potency means the concentration at half of the fitted maximal effect; on the % scale 0 is the no-effect control and ±100 the full control effect
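Kinetic fluorescence screen: compound preincubated 15 min RT with 10 nM enzyme; 50 nM substrate (final) initiates; reads at 0/10 min.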
POLB inh: inhibitors of human DNA polymerase beta; Pol beta primer extension/strand displacement, fluorescence kinetic; Potency, µM (titrated, usually from 114 µM), for the others: at the top dose activity change, negative = inhibition, hits mostly inhibitors; 340,000 tested, 1.3% active; further: potency means the concentration at half of the fitted maximal effect; on the % scale 0 is the no-effect control and ±100 the full control effect
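Curves were derived by four-parameter Hill fits of normalized qHTS data. The kinetic fluorescent primer-extension read was taken at 0 and 10 min after 50 nM substrate, following a 15 min room-temperature preincubation of 10 nM enzyme with compounds.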
WRN helicase inh: inhibitors of human WRN helicase; AID 651768; 360,000 tested, 0.46% active; WRN helicase unwinding, fluorescent forked duplex, kinetic; Potency, µM (highest dose often 114 µM), for inactives: at the top dose activity change, negative = inhibition, most hits filed as inhibitors; further: potency means the concentration at half of the fitted maximal effect; on the % scale 0 is the no-effect control and ±100 the full control effect; nearly all actives have a fitted effect of over 55% in size
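Kinetic red-fluorescence monitoring (525/598 nm) tracks WRN helicase activity after 100 nM fluorophore-quencher forked duplex and 2 mM ATP are added to 20 nM enzyme pretreated 15 min at room temperature with compound.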
ADP-Glo interf: ADP-Glo luciferase interference, PI5P4K counter-screen. ADP-Glo detection counter-screen, luciferase luminescence, no enzyme. Potency, µM (top dose mostly 76.9 µM), for the others: at the top dose activity change, negative = inhibition, hits mostly inhibitors. shares compounds with PI5P4K alpha inh. 1,100 tested, under 10 active
Active calls of the source: *; ? = inconclusive; / = not tested or not shown; [ ] = another dose, or the depositor's remark. In the library only some 2.8% were active in any assay of this set; here they are far more common. Unless noted, the call rests on the fitted dose curve; in most records, active means well fitted curve in the direction sought with a large enough effect; inconclusive means small, poorly fitted or top-dose-only effect, or another doubt; inactive means no such curve, though single readings can be large; an effect the other way counts as inactive or inconclusive.

SMILES	Pol eta inh	Pol iota inh	PI5P4K alpha inh	Pol kappa inh	POLB inh	WRN helicase inh	ADP-Glo interf
COc1ccccc1C(=O)Nc1sc(C(=O)N2CCCC2)c(C)c1C#N	-9%	97%	1	-17%	4%	5%	/
O=C(Nc1ccccn1)c1sc2cc([N+](=O)[O-])ccc2c1Cl	19%	-20%	-52*	-17%	0%	10%	-9%
O=C(Nc1nc(-c2ccccn2)cs1)C1CC(=O)N(c2ccc3c(c2)OCCO3)C1 (stereo not drawn)	?	20µM*	-50*	?	13µM*	-9%[11.6 µM]	-4%
CNC(=O)CS(=O)(=O)CC(=O)Nc1cc(OCCOC)c(Cl)cc1Cl	-3%	105%	-3	-1%	-1%	-5%	/
O=C(NCc1ccco1)C1Cc2c(-c3cccc(F)c3)ccnc2O1 (stereo not drawn)	/	/	-65*	/	/	-3%	-4%
NC(=O)c1c(NC(=O)CN2CCCC2)sc2c1CCCC2	-11%	-14%	-53*	-16%	-17%	-28%	3%
Fc1ccc(Nc2nc(NCc3ccco3)c3ccccc3n2)cc1	-8%	-18%	/	-10%	-18%	-21%	-2%
Cc1cc(C)cc(NC(=O)CSc2nc3c(cnn3-c3ccc(F)cc3)c(=O)[nH]2)c1	-16%	13%	/	-10%	15%	/	/
Cc1noc(NS(=O)(=O)c2ccc(NC(=O)CSc3nc4ccccc4[nH]3)cc2)c1C	-11%	-3%	/	-6%	-7%	-28%	/
O=C(O)c1ccc(-c2nnn(Cc3cccc(C(F)(F)F)c3)n2)cc1	-1%	-12%	-52*	5%	1%	-5%	-3%
CC(=O)c1ccc(NC(=O)CC2Nc3cccc4cccc(c34)NC2=O)cc1 (stereo not drawn)	-1%	?	-54*	?	?	-2%	-5%
Cc1ccc(-c2ccc(CN3C(C)C(=O)N(Cc4cn(Cc5ccco5)nn4)CCS3(=O)=O)cc2)c(C)c1 (stereo not drawn)	/	/	-53*	/	/	-7%	-2%
O=C(CSC1=NCCS1)NCc1ccco1	-17%	?	-54*	-11%	2%	3%	1%
CS(=O)(=O)c1ccc(C(=O)OCC(=O)Nc2ccc(OC(F)(F)F)cc2)cc1[N+](=O)[O-]	/	-8%	/	13%	/	/	/
COc1ccc(-c2nc(-c3ccccn3)ncc2S(C)(=O)=O)cc1	-14%	17%	2	-1%	26%	-27%[57.1 µM]	/
Cc1ccc(CSC2=Nc3ccccc3C3=NC(CC(=O)NCc4cccs4)C(=O)N23)cc1 (stereo not drawn)	-10%	7%	/	1%[60.1 µM]	1%	/	/
Cc1cccc(-n2c(SCC(N)=O)nc3c(c2=O)C2(CCCC2)Cc2ccccc2-3)c1	-27%	-9%	-56*	-15%	1%	-23%	-4%
COc1ccc(OC)c(C2CC(=O)N3CN(c4cccc(Cl)c4C)CSC3=C2C#N)c1 (stereo not drawn)	-15%	-17%	-64*	0%	3%	0%	-6%
COc1ccc(/C=C/C(=O)OCCC(C)C)cc1	/	/	/	2%[60.1 µM]	/	/	/
COC(=O)c1ccc(COc2cc(C)ccc2C)o1	-9%	0%	-2	-11%	-5%	-4%	/
COc1ccc(-n2nc3c(N4CCCC(C(=O)NCc5cccc(F)c5)C4)nnc(C)c3c2C)cc1 (stereo not drawn)	-21%	10%	/	2%	21%	/	/
O=C(OCC(=O)N1CCCCCC1)c1ccc(Cl)c(S(=O)(=O)N2CCCC2)c1	-4%	-19%	-61*	-25%	-19%	-28%	2%
CS(=O)(=O)Nc1ccc(C2=NN(C(=O)c3ccco3)C(c3ccccc3)C2)cc1 (stereo not drawn)	-20%	17%	-51*	-7%	?	-9%	3%
O=C(CSc1nnc(Cc2ccccc2)n1-c1cccc(Cl)c1)NNC(=O)Cc1ccccc1	-9%	7%	0	-15%	16%	-5%	/
Nc1nc(Nc2ccccc2F)sc1C(=O)c1ccccc1	-8%	-5%	-91*	-4%[60.1 µM]	1%	-9%	1%
SMILES	Pol eta inh	Pol iota inh	PI5P4K alpha inh	Pol kappa inh	POLB inh	WRN helicase inh	ADP-Glo interf
CCC(C(=O)OCC(=O)Nc1cc(OC)ccc1OC)c1ccccc1 (stereo not drawn)	3%	-5%	0	-13%	-11%	-1%	/
CC(=O)Nc1nc2[nH]ccc2c(=O)[nH]1	-4%	/	-12	/	/	-7%	/
Cc1ccc([C@H]2C(C(=O)O)=CC[C@@H](c3ccc(C)cc3)N2S(=O)(=O)c2ccccc2C)cc1	-17%	4%	17	-12%	/	-4%	/
Cc1ccc(NC(=S)N/N=C/c2ccc([N+](=O)[O-])s2)cc1	-19%	9%	4	-6%	-9%	-12%	/
Cc1cc(-c2csc(N)n2)c(C)n1CCC(C)C	-5%	?	-64*	-27%	-1%	-23%	-7%
CC1(C)Nc2cccc3c(N=Nc4ccc(N=Nc5ccccc5)c5ccccc45)ccc(c23)N1	/	34%	/	-21%	/	/	/
O=C(CSc1nc2c(c(=O)[nH]1)CN(Cc1ccc3c(c1)OCO3)CC2)Nc1ccc(F)cc1	?	50%	/	3%	2%	/	/
NC(=O)c1c(NC(=O)c2ccccc2)sc2c1CCC2	-19%	?	-51*	-21%	-1%	-12%	-2%
CC(C)[C@H](NS(=O)(=O)c1ccccc1)C(=O)OCc1cc([N+](=O)[O-])cc2c1OCOC2	-25%	67%	2	-4%	/	-12%	/
COc1ccc(C(=O)NC(CCSC)C(=O)N2CCCCCC2)cc1 (stereo not drawn)	-17%	22%	-76*	-2%	41%	-17%	-1%
Cc1ccc(-c2csc(N3CCN(c4cc5c(cc4Cl)nc(-c4ccncc4)n5CCN4CCCCC4)CC3)n2)cc1	-5%	?	-64*	-12%	9%	-2%	5%
O=C(Nc1nnc(COc2ccc(Cl)cc2)s1)c1cccs1	-8%	?	-57*	-1%	10%	-31%	0%
COc1ccc(OC)c(C2CC(=O)N3CN(c4cccc(Cl)c4)CSC3=C2C#N)c1 (stereo not drawn)	-21%	14%	-77*	5%	-9%	0%	-11%
COc1ccc(NC(=O)C(C)n2nc(-c3cc(C)ccc3C)c3c(c2=O)CCCC3)cc1 (stereo not drawn)	-11%	2%	/	0%	-1%	/	/
CC[C@]12c3[nH]c4cc(-c5ccco5)ccc4c3CCN1C(=O)[C@@H](CC(=O)NCCC1=CCCCC1)C[C@@H]2C(=O)N1CCN(C(=O)c2ccco2)CC1	-10%	7.9µM*	-73*	28µM*	/	-5%[11.6 µM]	1%
O=C(O)C1CCC2CCCC21 (stereo not drawn)	/	/	0	/	/	3%	/
O=C(NCc1cccc(F)c1)Nc1nnc([C@H]2C[C@H](O)[C@@H](CO)O2)s1	/	/	-50*	/	/	3%	-1%

Screening data (PubChem)
